The record followed here is ChEMBL document CHEMBL1961873, “Compounds: GSK PKIS; Assays: Nanosyn kinase panel” (2012).

Experiment [1] concerns the target Sphingosine kinase 1 (Homo sapiens) (UniProt Q9NYA1). Conditions: at 1 µM.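 Note: mean SPHK1 inhibition value reported from the GSK PKIS kinase panel screen.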
Experiment [2] addresses T1, Sphingosine kinase 2 (Homo sapiens) (UniProt Q9NRA0).
T1 sequence (whole entry): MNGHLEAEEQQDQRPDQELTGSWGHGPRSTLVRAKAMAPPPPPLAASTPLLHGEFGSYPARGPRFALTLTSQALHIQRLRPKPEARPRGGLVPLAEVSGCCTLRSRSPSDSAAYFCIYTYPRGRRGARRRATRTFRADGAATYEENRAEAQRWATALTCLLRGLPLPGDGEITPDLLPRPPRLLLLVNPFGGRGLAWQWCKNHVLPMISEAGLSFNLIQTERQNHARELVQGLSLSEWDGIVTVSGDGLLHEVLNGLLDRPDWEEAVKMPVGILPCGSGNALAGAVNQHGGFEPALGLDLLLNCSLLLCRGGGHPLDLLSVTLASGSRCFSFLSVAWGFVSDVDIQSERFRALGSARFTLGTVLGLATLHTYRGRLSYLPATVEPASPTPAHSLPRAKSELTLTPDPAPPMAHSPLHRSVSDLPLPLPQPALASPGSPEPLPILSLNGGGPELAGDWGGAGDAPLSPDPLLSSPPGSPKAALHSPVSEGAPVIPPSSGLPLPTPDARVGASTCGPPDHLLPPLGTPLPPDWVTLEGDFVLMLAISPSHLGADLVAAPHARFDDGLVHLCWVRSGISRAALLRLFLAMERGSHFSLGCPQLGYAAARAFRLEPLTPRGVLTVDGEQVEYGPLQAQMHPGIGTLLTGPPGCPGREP
The note with it: at 0.1 µM.

In experiment [3] the target is T1, Sphingosine kinase 2 (Homo sapiens). Conditions: at 1 µM.
In experiment [4] the target is Casein kinase II subunit alpha (Homo sapiens) (UniProt P68400). Conditions: at 0.1 µM.
Sequence of Casein kinase II subunit alpha (Homo sapiens) (P68400 whole entry, looked up): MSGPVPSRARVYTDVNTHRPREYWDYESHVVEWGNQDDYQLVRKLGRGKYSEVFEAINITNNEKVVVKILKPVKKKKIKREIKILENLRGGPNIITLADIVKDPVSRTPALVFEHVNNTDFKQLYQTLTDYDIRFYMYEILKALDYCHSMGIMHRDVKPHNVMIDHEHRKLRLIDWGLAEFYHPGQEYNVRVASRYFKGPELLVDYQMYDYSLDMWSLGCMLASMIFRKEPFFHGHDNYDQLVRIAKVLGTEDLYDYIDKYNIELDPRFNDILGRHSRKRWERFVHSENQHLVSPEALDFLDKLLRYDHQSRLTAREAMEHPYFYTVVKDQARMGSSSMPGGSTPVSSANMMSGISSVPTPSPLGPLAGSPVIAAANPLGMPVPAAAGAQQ
The target is the same in experiment [5]. Conditions: at 1 µM.
Experiment [6] has as its target T2, Inhibitor of nuclear factor kappa-B kinase subunit alpha (Homo sapiens) (UniProt O15111).
T2 sequence (whole entry): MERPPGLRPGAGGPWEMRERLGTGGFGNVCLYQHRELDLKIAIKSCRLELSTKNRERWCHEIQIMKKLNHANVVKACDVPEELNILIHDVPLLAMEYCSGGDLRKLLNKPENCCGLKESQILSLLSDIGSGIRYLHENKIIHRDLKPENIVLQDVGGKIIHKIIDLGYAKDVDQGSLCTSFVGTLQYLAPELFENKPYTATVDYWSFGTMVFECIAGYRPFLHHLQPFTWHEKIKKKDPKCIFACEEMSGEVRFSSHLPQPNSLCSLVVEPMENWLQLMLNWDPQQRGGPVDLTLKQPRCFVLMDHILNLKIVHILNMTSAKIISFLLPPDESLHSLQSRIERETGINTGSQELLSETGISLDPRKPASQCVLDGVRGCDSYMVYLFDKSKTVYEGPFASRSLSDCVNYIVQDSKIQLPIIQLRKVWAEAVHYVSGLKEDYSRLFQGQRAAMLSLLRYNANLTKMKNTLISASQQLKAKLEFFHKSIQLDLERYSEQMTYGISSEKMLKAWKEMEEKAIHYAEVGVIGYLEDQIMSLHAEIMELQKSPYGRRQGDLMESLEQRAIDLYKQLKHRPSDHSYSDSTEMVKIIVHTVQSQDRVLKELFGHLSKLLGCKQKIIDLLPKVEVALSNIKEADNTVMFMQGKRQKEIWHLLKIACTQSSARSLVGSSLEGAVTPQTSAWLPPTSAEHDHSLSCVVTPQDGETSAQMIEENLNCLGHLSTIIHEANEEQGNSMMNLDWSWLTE
Conditions: at 0.1 µM.

For experiment [7], the target named is T2, Inhibitor of nuclear factor kappa-B kinase subunit alpha (Homo sapiens). Conditions: at 1 µM.
Experiment [8] has as its target T3, Inhibitor of nuclear factor kappa-B kinase subunit beta (Homo sapiens) (UniProt O14920).
T3 sequence (whole entry): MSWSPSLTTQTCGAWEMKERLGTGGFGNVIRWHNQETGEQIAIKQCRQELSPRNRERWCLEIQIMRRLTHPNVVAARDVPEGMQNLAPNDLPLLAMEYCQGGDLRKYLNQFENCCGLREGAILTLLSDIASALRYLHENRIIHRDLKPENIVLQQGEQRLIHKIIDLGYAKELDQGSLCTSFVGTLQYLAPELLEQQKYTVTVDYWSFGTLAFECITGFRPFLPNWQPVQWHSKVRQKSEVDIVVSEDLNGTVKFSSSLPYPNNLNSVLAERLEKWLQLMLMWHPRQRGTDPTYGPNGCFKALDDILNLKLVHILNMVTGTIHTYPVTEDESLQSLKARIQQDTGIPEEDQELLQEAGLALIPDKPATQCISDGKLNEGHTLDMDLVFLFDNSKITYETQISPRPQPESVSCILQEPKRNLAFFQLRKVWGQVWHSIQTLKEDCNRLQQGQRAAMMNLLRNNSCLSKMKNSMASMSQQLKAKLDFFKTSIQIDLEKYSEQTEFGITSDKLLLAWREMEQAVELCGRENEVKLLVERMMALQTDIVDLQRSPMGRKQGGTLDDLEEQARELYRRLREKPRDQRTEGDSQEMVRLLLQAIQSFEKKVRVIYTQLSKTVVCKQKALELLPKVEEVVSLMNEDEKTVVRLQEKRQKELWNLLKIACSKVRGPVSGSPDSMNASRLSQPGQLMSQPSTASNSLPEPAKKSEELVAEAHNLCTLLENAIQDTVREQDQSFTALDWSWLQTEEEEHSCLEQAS
Conditions: at 0.1 µM.

Experiment [9] addresses T3, Inhibitor of nuclear factor kappa-B kinase subunit beta (Homo sapiens). The note with it: at 1 µM.
For experiment [10], the target named is T4, Inhibitor of nuclear factor kappa-B kinase subunit epsilon (Homo sapiens) (UniProt Q14164).
T4 sequence (whole entry): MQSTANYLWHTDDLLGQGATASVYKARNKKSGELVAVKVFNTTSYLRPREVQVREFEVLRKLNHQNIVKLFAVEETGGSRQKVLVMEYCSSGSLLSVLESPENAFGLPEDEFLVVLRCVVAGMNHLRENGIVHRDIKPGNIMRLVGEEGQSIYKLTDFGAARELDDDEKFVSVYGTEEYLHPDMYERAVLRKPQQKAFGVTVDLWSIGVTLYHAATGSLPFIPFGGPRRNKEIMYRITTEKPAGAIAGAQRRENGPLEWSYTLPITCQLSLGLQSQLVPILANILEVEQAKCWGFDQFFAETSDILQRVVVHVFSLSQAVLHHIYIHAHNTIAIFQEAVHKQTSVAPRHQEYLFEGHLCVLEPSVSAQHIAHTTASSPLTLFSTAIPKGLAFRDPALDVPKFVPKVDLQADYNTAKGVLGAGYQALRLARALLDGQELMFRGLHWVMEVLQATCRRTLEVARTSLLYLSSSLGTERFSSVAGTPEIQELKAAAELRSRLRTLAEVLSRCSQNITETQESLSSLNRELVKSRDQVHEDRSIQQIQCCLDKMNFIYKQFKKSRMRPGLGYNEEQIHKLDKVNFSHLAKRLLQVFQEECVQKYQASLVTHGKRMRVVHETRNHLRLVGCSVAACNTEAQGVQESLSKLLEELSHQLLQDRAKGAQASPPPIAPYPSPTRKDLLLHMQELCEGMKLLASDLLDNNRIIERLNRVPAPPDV
The note with it: at 0.1 µM.

Experiment [11] has as its target T4, Inhibitor of nuclear factor kappa-B kinase subunit epsilon (Homo sapiens). Conditions: at 1 µM.
In experiment [12] the target is T5, Serine/threonine-protein kinase Nek1 (Homo sapiens) (UniProt Q96PY6).
T5 sequence (whole entry): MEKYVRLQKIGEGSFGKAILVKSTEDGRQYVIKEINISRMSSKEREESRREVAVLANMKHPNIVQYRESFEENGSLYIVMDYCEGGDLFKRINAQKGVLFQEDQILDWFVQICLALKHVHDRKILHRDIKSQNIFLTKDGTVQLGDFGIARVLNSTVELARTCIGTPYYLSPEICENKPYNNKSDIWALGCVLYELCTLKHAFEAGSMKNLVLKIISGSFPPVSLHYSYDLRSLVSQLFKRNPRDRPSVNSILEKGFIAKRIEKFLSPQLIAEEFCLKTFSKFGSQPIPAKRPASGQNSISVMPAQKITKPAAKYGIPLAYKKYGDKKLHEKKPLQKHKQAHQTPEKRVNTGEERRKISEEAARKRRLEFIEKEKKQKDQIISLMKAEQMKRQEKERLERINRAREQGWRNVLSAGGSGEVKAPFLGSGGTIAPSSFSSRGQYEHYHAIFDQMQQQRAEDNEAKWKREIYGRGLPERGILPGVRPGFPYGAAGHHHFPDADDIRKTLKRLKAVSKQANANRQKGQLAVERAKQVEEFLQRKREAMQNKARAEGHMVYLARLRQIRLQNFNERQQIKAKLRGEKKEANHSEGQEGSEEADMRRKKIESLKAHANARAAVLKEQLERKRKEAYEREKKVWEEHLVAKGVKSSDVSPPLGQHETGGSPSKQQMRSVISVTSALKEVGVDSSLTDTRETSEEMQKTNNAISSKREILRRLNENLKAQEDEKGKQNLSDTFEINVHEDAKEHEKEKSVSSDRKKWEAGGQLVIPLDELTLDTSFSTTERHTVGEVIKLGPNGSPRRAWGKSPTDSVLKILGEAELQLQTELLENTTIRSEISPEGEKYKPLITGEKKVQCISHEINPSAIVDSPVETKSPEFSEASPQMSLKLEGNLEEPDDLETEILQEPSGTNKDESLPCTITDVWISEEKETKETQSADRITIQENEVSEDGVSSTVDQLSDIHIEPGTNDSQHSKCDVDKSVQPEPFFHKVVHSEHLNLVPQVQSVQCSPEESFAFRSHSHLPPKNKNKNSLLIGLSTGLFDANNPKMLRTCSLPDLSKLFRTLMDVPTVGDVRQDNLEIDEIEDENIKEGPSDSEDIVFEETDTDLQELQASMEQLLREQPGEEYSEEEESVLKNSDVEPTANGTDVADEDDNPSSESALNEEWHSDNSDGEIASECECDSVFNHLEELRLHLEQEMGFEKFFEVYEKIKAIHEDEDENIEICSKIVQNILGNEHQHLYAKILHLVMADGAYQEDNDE
The note with it: at 0.1 µM.

For experiment [13], the target named is T5, Serine/threonine-protein kinase Nek1 (Homo sapiens). The note with it: at 1 µM.
The target of experiment [14] is T6, Serine/threonine-protein kinase Nek2 (Homo sapiens) (UniProt P51955).
T6 sequence (whole entry): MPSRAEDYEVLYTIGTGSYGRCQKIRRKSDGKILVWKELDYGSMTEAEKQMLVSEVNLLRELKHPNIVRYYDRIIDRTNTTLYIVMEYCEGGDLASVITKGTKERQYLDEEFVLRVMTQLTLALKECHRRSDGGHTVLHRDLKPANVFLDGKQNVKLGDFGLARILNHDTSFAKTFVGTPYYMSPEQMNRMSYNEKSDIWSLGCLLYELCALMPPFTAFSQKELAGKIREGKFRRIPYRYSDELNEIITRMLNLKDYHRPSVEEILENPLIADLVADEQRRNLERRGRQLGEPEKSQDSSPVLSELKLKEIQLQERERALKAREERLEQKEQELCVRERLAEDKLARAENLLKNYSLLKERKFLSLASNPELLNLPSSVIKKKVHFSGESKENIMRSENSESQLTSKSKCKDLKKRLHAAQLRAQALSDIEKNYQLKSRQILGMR
Conditions: at 0.1 µM.

In experiment [15] the target is T6, Serine/threonine-protein kinase Nek2 (Homo sapiens). Conditions: at 1 µM.
Experiment [16] concerns the target Serine/threonine-protein kinase Nek6 (Homo sapiens) (UniProt Q9HC98). The note with it: at 0.1 µM.
For experiment [17] the target is unchanged. The note with it: at 1 µM.
Experiment [18] deals with Serine/threonine-protein kinase Nek7 (Homo sapiens) (UniProt Q8TDX7). The note with it: at 0.1 µM.
Sequence of Serine/threonine-protein kinase Nek7 (Homo sapiens) (Q8TDX7 whole entry, looked up): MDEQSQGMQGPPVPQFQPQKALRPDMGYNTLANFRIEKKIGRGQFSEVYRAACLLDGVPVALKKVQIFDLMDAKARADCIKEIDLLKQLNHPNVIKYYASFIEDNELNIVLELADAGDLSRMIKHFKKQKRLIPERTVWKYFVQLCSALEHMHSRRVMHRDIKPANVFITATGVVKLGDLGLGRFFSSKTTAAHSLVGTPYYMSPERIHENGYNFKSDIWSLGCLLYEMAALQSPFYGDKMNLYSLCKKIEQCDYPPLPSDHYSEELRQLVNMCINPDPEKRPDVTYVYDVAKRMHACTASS
Experiment [19] has the same target. The note with it: at 1 µM.
Experiment [20] has as its target T7, Serine/threonine-protein kinase Nek9 (Homo sapiens) (UniProt Q8TD19).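 Note: reported value is the mean percent inhibition of NEK9.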
T7 sequence (whole entry): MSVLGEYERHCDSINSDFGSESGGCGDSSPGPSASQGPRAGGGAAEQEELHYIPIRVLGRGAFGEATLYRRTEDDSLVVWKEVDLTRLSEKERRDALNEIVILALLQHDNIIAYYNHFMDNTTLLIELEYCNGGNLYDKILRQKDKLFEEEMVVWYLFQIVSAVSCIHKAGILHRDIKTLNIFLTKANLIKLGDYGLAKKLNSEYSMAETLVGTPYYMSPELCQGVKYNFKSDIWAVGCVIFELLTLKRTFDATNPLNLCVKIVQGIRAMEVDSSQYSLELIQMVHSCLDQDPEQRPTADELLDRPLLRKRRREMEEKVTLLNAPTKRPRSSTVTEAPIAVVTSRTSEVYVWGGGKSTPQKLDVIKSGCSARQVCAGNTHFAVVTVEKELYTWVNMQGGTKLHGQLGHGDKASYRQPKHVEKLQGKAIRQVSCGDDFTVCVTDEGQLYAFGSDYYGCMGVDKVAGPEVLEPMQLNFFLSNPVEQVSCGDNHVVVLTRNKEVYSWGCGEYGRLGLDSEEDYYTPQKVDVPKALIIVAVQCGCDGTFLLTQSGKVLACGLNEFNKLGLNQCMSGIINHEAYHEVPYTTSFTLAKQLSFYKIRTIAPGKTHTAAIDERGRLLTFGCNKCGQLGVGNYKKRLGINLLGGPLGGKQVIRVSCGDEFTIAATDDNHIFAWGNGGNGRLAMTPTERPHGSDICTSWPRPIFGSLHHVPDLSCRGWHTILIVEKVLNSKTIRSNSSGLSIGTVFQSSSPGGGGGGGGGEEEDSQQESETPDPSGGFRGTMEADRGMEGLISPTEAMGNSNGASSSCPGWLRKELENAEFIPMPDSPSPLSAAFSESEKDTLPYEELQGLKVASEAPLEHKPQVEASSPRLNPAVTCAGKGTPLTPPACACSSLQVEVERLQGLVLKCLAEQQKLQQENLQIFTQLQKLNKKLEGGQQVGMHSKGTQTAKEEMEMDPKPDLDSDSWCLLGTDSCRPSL
The note with it: at 0.1 µM.

Sequence of Serine/threonine-protein kinase Nek6 (Homo sapiens) (Q9HC98 whole entry): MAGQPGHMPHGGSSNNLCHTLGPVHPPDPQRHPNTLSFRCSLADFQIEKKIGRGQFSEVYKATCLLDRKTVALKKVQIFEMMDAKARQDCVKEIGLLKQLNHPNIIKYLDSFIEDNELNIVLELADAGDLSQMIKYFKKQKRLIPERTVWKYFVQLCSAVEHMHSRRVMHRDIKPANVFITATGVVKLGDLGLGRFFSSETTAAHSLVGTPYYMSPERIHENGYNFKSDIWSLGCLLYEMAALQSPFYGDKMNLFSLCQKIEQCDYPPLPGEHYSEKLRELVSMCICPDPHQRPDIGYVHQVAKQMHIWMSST
Sequence of Sphingosine kinase 1 (Homo sapiens) (Q9NYA1 whole entry): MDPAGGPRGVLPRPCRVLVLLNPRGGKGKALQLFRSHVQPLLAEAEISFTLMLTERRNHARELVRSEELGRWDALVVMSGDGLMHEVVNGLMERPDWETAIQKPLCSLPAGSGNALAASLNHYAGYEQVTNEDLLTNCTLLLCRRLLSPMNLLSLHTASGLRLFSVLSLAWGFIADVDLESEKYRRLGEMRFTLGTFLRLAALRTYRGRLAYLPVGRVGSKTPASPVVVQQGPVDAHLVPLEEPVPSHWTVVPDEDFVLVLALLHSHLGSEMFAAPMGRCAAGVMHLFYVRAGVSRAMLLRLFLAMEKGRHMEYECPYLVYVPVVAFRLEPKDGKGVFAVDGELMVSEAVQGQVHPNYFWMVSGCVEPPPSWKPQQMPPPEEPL

Usually inhibition stands for the change of the read-out against control, counted positive when it falls. As to `COc1cccc(-n2ncc3c(N/N=C/c4ccc(F)cc4)ncnc32)c1`, the inhibition in experiment [1] is -1.38%; in [2] it was -1.23%; in experiment [3], 0.38%; in experiment [4], 4.77%; in experiment [5], 15.9%; in [6] it was 12.3%. For the same compound, the inhibition in experiment [7] is 6.86%; in experiment [8], 5.69%; in [9], 3.91%; in experiment [10], 14.1%; in experiment [11], 8.08%; in experiment [12] it was 2.09%. For the same compound, the inhibition worked out at 4.05% in experiment [13]; 3.93% in [14]; 2.32% in experiment [15]; 2.71% in experiment [16]; 3.01% in [17]; 1.25% in [18]. The inhibition in experiment [19] came out at 3.29%; in [20], 1.55%.
